GAA glycogen mod = GAA glycogen-cleavage inhibition or activation; AID 2100; P10253; 0.38% of 300,000 active; Potency, µM (highest dose often 76.4 µM), for inactives: top-dose activity change, negative = inhibition, hits mostly inhibitors; recombinant GAA, glycogen substrate, Amplex Red glucose oxidase fluorescence;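 also: potency is read from the fitted curve at half-maximal effect; 0% = full enzyme reaction and -100% = no-enzyme basal signal; the screen sought inhibitors and activators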
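qHTS, 1536-well; enzyme 4 nM final; cpd up to 77 uM; substrate bovine liver glycogen 30 ug; 50 mM citrate/phosphate pH 5.0, 0.01% Tween-20; 37 C, 40 min; Amplex Red detection 45 min RT; Hill fit → AC50.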
GLA inh pH 4.5 = inhibitors of human alpha-galactosidase A at pH 4.5; P06280; purified enzyme, 4-MU-alpha-Gal fluorescence, pH 4.5; activity change, negative = inhibition, % at 105 µM; 230,000 tested, under 10 active; AID 1467;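 also: 0% = full activity with enzyme and -100% = basal without enzyme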
Target sequence (P06280 whole entry, looked up): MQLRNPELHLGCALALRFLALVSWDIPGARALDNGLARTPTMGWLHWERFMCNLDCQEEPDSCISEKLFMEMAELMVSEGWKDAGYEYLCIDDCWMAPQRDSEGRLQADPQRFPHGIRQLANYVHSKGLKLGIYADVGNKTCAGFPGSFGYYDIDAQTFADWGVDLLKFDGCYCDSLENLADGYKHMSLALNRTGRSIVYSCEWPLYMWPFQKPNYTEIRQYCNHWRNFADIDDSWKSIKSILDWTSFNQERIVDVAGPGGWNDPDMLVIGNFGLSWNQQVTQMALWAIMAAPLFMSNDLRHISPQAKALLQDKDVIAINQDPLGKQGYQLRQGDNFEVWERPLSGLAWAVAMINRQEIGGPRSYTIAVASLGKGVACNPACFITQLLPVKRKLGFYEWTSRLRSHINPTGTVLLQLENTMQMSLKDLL
GAA spleen mod = inhibits or activates alpha-glucosidase in human spleen homogenate; P10253; human spleen homogenate, 4-MU-alpha-glucoside fluorescence; Potency, µM (series often up to 79.9 µM), inactives show top-dose activity change, negative = inhibition, hits mostly inhibitors; 0.006% of 240,000 active; AID 2112;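 also: potency is read from the fitted curve at half-maximal effect; 0% = enzyme with vehicle and -100% = no enzyme basal signal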
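Enzyme source: human spleen homogenate, 1 ug/well. Buffer 50 mM citric acid/K phosphate pH 5.0, 0.01% Tween-20. 4-MU-alpha-glucoside 1 mM; 37 C x 40 min; NaOH/glycine stop; fluorescence.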
GAA inh = alpha-glucosidase (human) inhibition; P10253; purified human GAA, 4-MU-alpha-glucoside fluorescence; Potency, µM (titrated, usually from 76.9 µM), inactives show top-dose activity change, negative = inhibition, most hits filed as inhibitors; 0.005% of 200,000 active;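 also: potency is read from the fitted curve at half-maximal effect; plate controls were uninhibited enzyme wells for no effect and no-enzyme background for full effect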
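Fluorescence at Ex 365/Em 440 nm from 4-methylumbelliferone reported enzyme activity after 20 min at room temperature. Reactions used 4 nM enzyme and 400 uM substrate at pH 5.0; curves fitted with the Hill equation.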
aGal spleen mod = alpha-galactosidase A (human) modulation; AID 2107; human spleen homogenate, 4MU-alpha-Gal fluorescence, 40 min; Potency, µM (titrated, usually from 80 µM), without a hit: top-dose activity change, negative = inhibition, most hits filed as inhibitors; 0.008% of 240,000 active; P06280;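 also: potency is read from the fitted curve at half-maximal effect; 0% = enzyme with vehicle and -100% = no enzyme basal signal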
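qHTS titration in buffer at pH 5.0. Alpha-galactosidase activity in spleen homogenate was measured via 4-methylumbelliferone release from 1 mM fluorogenic substrate after 40 min at 37C and a pH 10 stop. AC50 came from Hill fits of control-normalized data.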
N370S GC = inhibits or activates N370S mutant glucocerebrosidase | P04062 | N370S GC spleen homogenate, 4MU-glucoside fluorescence | Potency, µM (series often up to 59.4 µM), for inactives: top-dose activity change, negative = inhibition, hits mostly inhibitors | 0.092% of 330,000 active;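 also: potency is read from the fitted curve at half-maximal effect; 0% = full enzyme activity and -100% = no enzyme basal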
The depositor's hits bear a star; ? = inconclusive; · = no result shown; ! = not confirmed by another sample; [ ] = dose if it differs, or a comment. An excerpt weighted towards active compounds, which were near 0.41% of everything screened. Calls follow the shape of the dose curve; as a rule, active = well fitted curve in the direction sought with a large enough effect; inconclusive = small, poorly fitted or top-dose-only effect, or another doubt; inactive = no such curve, though single readings can be large; an effect the other way counts as inactive or inconclusive.

SMILES	GAA glycogen mod	GLA inh pH 4.5	GAA spleen mod	GAA inh	aGal spleen mod	N370S GC
CCC(C)NC(=O)CN(c1cc(C)cc(C)c1)S(=O)(=O)c1c(C)[nH]c(=O)[nH]c1=O (stereo unspecified)	6.6%	-9.5	-1.5%	·	-5.5%	10µM*
COc1ccc(NC(=S)NNc2ccc([N+](=O)[O-])cc2S(=O)(=O)Nc2ccc(C)cc2C)cc1	?	-11.9	-2.4%	?	1.1%	22.4µM*
O=C(O)CC1=C(O)C(=O)N(c2ccccc2)C1c1ccc(Br)cc1 (stereo unspecified)	24.9µM*	6.4	-3.5%	0.2%	-13.0%	13.3%
CCOC(=O)C1=C(c2ccccc2)N(C)C(=O)NC1c1ccc(O)c(OC)c1 (stereo unspecified)	?	-4.2	4.4%	-5.4%	5.1%	3.0%
CCC(=O)N1CCc2cc(S(=O)(=O)NCCC(=O)Nc3ccc(N(CC)CC)cc3C)ccc21	16.6%[76.3 µM]	·	·	·	·	·
O=C(O)C[C@@H]1C(=O)O[C@@H]2C(COC(=O)c3cc(O)c(O)c(O)c3)O[C@@H](OC(=O)c3cc(O)c(O)c(O)c3)[C@@H](OC(=O)c3cc(O)c(O)c4c3[C@H]1[C@H](O)C(=O)O4)[C@H]2OC(=O)c1cc(O)c(O)c(O)c1 (stereo partly specified)	1.57µM*	-1.2	?	·	10.3%	-19.1%
CCOC(=O)C1CCCN(C(=S)Nc2ccc(Nc3ccccc3)cc2)C1 (stereo unspecified)	39.8µM*	-6.1	-11.1%	-13.6%	6.7%	5.2%
O=S(=O)(Nc1ccccc1Cl)c1ccc(NS(=O)(=O)c2cccs2)cc1	6.7%	·	·	·	·	-18.2%
Cc1ccc(C(O)(C(=O)NNc2ccccn2)c2ccc(C)cc2)cc1	5.01µM*	-8.3	-6.0%	-10.9%	6.3%	-3.9%
CC(=O)c1ccc(N2CCN(S(=O)(=O)c3ccc4c(c3)CC(=O)N4)CC2)cc1	0.519µM*	·	·	·	·	-11.9%
CCCCc1ccc(NC(=O)Nc2cccnc2)cc1	4.7%[76.3 µM]	·	·	·	·	11.2µM*
C#CCOCCOCCOCCNc1nc(N2CCN(C(=O)CCCCCCCCCCNC(=O)[C@H](CO)n3cc(CCCSC)nn3)CC2)nc(N2CCN(C(=O)CCCCCCCCCCNC(=O)[C@H](CCCN=C(N)N)n3cc(C[C@@H](C)CC)nn3)CC2)n1	·	·	·	·	·	3.16µM*
COc1ccc(Nc2c(-c3ccc(C)o3)nc3cc(C)ccn23)cc1	5.62µM*	·	·	·	·	·
Cc1[nH]c2ccccc2c1/C=N/Nc1nc2ccccc2[nH]1	?	-3.7	1.8%	·	8.6%	21.2%
CCCCn1c2nc3ccccc3nc2c2c(=O)n(CCC(C)C)cnc21	4.3%	-3.8	3.3%	-1.2%	6.4%	5.4%
COc1cc(NC(=O)CN(c2cc(C)cc(C)c2)S(=O)(=O)c2c(C)[nH]c(=O)[nH]c2=O)cc(OC)c1	-6.8%[76.3 µM]	·	·	·	·	?
COC(=O)CC[C@@H](C(=O)O)N1C(=O)c2ccccc2C1=O	-1.1%	3.1	0.3%	-2.2%	-3.2%	-3.7%
O=c1oc2ccc(Cl)cc2nc1/C=C(\O)c1ccco1	7.08µM*	-7.6	1.2%	·	5.4%	-14.0%
COc1ccccc1-c1nnc(SCC(=O)c2ccc(Cl)cc2)n1-c1ccccc1	-6.2%[76.3 µM]	·	·	·	·	·
CCN1CCN(C(=S)c2ccc(-c3ccccc3)cc2)CC1	-13.7%	-6.6	7.3%	1.3%	1.8%	11.2µM*
Fc1ccc(/C=N/Nc2nccnc2Cl)cc1	-1.9%[76.3 µM]	·	·	·	·	-14.2%
O=c1nc(/C=C/c2ccc(O)c(O)c2)oc2ccccc12	7.08µM*	-18.5	-16.6%	·	-1.0%	-24.6%
NS(=O)(=O)c1ccc(NNC(=O)c2ccccc2C(=O)O)cc1	?	-1.1	-12.0%	·	-0.8%	1.9%
O=C(c1ccc2ccccc2c1)N1CCN(c2ccc(O)cc2)CC1	17.6µM*	-22.6	-0.7%	4.9%	6.4%	-19.1%
COc1ccc(C(=O)/C=C/Nc2c(C)n(C)n(-c3ccccc3)c2=O)cc1OC	3.14µM*	8.9	2.1%	?	4.9%	2.9%
SMILES	GAA glycogen mod	GLA inh pH 4.5	GAA spleen mod	GAA inh	aGal spleen mod	N370S GC
COc1cc(-c2nc3sccn3c2Nc2c(C)cccc2C)ccc1O	-18.0%[76.3 µM]	·	·	·	·	·
COc1cc(/C=N/NC(=O)NC2CCCCC2)ccc1O	25.1µM*	-9.9	2.4%	·	-2.8%	?
Oc1ccccc1-c1nc2cnccn2c1Nc1ccc2c(c1)OCCO2	7.88µM*	-4.9	-3.1%	?	2.9%	15.1%
C#CCOCCOCCOCCNc1nc(N2CCN(C(=O)CCCCCCCCCCNC(=O)Cn3cc(C[C@@H](C)O)nn3)CC2)nc(N2CCN(C(=O)CCCCCCCCCCNC(=O)[C@H](CCCCN)n3cc(CCCC(=O)O)nn3)CC2)n1	·	·	·	·	·	-13.5%
Cc1ccc(C)c2sc(N)nc12	-8.3%	0.0	11.8%	2.0%	6.4%	-11.3%
COC(=O)c1c(C)sc(-c2c(-c3ccc4c(c3)OCCO4)[nH]c3c2c(=O)n(C)c(=O)n3C)c1O	-0.1%[76.3 µM]	·	·	·	·	·
Cc1ccc(Nc2cc(C)nc(-c3ccccc3O)n2)cc1	-10.5%	0.6	0.5%	-10.9%	1.3%	?
Cc1ccc(-c2nc3cnccn3c2Nc2ccc3c(c2)OCO3)o1	7.94µM*	?	-6.2%	?	-7.5%	0.0%
